The text below walks through data of PubChem BioAssay AID2284379 (EPA ToxCast).

Results filed as inconclusive are left out. The source made the active and inactive calls. The calls were made as follows: active = hit-call score of the fitted dose curve at least 0.9, where 1 is the maximum; inconclusive = response in the unintended direction; inactive = score below 0.9.

The assay in a line: ATG_M_32_EcoTox2: Attagene TRANS-FACTORIAL EcoTox-2 HepG2 Assay for M32 Transcription Factor (Internal Marker). As to the method: ATG_EcoTox2 is a cell-based, multiplexed assay created by modifying the existing Attagene TRANS-FACTORIAL system to include a panel of nuclear receptors from some or all the following species: human (Homo sapiens), african clawed frog (Xenopus laevis), rainbow trout (Oncorhynchus mykiss), japanese medaka (Oryzias latipes), and zebrafish (Danio rerio). The ECOTOX2-FACTORIAL format uses HepG2, a human liver cell line, with measurements taken at 24 hours after chemical dosing in a 24-well plate. ATG_M_32_EcoTox2 is one of 29 assay components calculated in the ATG_EcoTox2 assay. It is designed to make measurements of mRNA induction, a form of inducible reporter, as detected with fluorescence intensity signals by Reverse transcription polymerase chain reaction (RT-PCR) and Capillary electrophoresis technology.The assay endpoint ATG_M_32_EcoTox2 was analyzed in the positive analysis fitting direction relative to DMSO as the negative control and baseline of activity. Using a type of inducible reporter, measures of mRNA for gain-of-signal activity can be used to understand the background control at the transcription factor-level as they relate to the gene. Furthermore, this assay endpoint can be referred to as a secondary readout, because this assay has produced multiple assay endpoints where this one serves a background control function. To generalize the intended target to other relatable targets, this assay endpoint is annotated to the background measurement intended target family, where the subfamily is internal marker.
Human liver HepG2 cells are transiently transfected with multiple reporter transcription units (MRTUs) in 6-well plates using FuGene 6 reagent (Roche; 3 ml FuGene/1 mg DNA). The MRTU constructs are regulated by a cis-regulating element (promoter). Each RTU expresses a GAL4-UAS that regulates the transcription of a nearby target reporter gene sequence. A major difference between the CIS and TRANS system is that in CIS activities of endogenous TFs are measured, whereas the TRANS assay evaluates changes in activities of exogenous, chimeric NR-Gal4 proteins. […] At the end of 24 hour incubation, total RNA was isolated using TriZol reagent (Invitrogen). The isolated RNA is then reverse-transcribed using oligo(dT) primer and Mo-MLV reverse transcriptase (Invitrogen) with DNAse I (Ambion) treatment for 30 min. The one-tenth of the produced cDNA was amplified by PCR using Taq DNA polymerase (Invitrogen) and two reporter sequence-specific primers. The PCR products were fluorescently labeled by primer extension with 6-arboxyfluorescein (6-FAM) 5'-labeled reporter sequence-specific primer (2 min at 95 C, 20 s at 68 C and 10 min at 72 C) and these products were digested with 5U of HpaI (New England Biolabs) for 2h at 37 C. The fragments were purified using Qiaquick PCR columns (Qiagen), analyzed on an ABI 3130xL genetic analyzer (Applied Biosystems) with peak positions identified by using a set of X-rhodamine (ROX)-labeled MapMarker1000 molecular weight standards (BioVentures). The raw capillary electrophoresis data was processed using Attagraph software (Attagene).
Consider `[Cl][Sn]([c]1ccccc1)([c]1ccccc1)[c]1ccccc1`, for which the molecule was classed as inactive. For `O=P(Oc1ccccc1)(Oc1ccccc1)Oc1ccccc1` the value was “inactive”; for `CCCCOCN(C(=O)CCl)c1c(CC)cccc1CC`, “inactive”; for `O=S(=O)(O)C(F)(F)C(F)(F)C(F)(F)C(F)(F)C(F)(F)C(F)(F)F`, “inactive”. Regarding `O=C(O)C(F)(F)C(F)(F)C(F)(F)C(F)(F)C(F)(F)C(F)(F)C(F)(F)F`, the result was inactive.
